Compounds with a hit are over-represented: about 1.3% of the library has one in this group of screens.
Mtb bLac sens = beta-lactam sensitization of Mtb H37Rv | inhibition, % at 25 µM | M. tuberculosis H37Rv growth with meropenem, percent inhibition | actives 0.27% (n = 330,000); call rule not given here;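 note: growth measured after seven days incubation then overnight dye step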
Sa ugtP lethal = compounds lethal to S. aureus RN4220 ugtP deletion mutant; OD600 growth, 16 h; growth inhibition, % (test concentration not listed); actives 0.54% (n = 330,000); in the data active = growth inhibition above about 68%
CCHF vOTU inh = blocks the CCHF virus ovarian tumor domain protease | CCHFV vOTU protease, Pep-AMC fluorescence | inhibition, % at 11.5 µM | actives 0.55% (n = 370,000); in the data active = inhibition above about 30%
MazF activator = MazEF (E. coli) toxin RNase activation. P0AE70. FAM/BHQ RNA-DNA oligo cleavage fluorescence, 5 h. activation, % at 20 µM. actives 0.32% (n = 350,000). AID 504720; in the data active = activation above about 50%
Target sequence (P0AE70 whole entry, looked up): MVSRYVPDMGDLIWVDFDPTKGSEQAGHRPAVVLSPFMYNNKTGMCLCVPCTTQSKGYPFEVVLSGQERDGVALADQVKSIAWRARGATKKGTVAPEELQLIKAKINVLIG
SARS 3CLpro inh = SARS-CoV 3CLpro protease inhibition; recombinant SARS-CoV 3CLpro, quenched FRET peptide cleavage; AID 1706; P0C6X7; inhibition, % at 6 µM; actives 0.14% (n = 290,000); in the data active = inhibition above about 12%
RN4220 kill = kills Staphylococcus aureus RN4220 | S. aureus RN4220 growth, OD600, 16 h | inhibition, % (no concentration beside the values) | actives 0.33% (n = 330,000); in the data active = inhibition above about 85%
Of the large screens only hits and unclear results are named; the others gave an inactive call.

CCNc1nc(NCC)nc(N(n2cnnc2)S(=O)(=O)c2ccc(C)cc2)n1	Sa ugtP lethal 98.7, RN4220 kill 97.4
O=C1c2ccccc2C(=O)N1CCCn1c2ccc(Cl)cc2c2nc3ccccc3nc21	none (no result: Mtb bLac sens, SARS 3CLpro inh)
O=C1NC(=S)S/C1=C/c1ccc(OC(=O)c2ccco2)cc1	MazF activator 74 (no result: Sa ugtP lethal, RN4220 kill)
CCCCC(C)=NNC(=O)C(=O)NCCc1ccccc1	none (no result: Mtb bLac sens, CCHF vOTU inh, MazF activator, SARS 3CLpro inh)
CC(=O)OCC(=O)Nc1ccc([N+](=O)[O-])cc1Cl	none
COC(CNC(=O)c1cccnc1)OC	none
Nc1nc(Nc2cccc(F)c2)nc(NCc2ccco2)c1[N+](=O)[O-]	MazF activator 66
Cc1c(C(=O)NC(=S)Nc2ccccc2N2CCCC2)cccc1[N+](=O)[O-]	Sa ugtP lethal 96.3 (no result: Mtb bLac sens)
COc1cccc(N(C(=O)Cn2nnc3ccccc32)C(C(=O)NCc2ccco2)c2cccnc2)c1 (configuration not stated)	none (no result: Mtb bLac sens)
COc1ccc(Cn2c3ccc(OC)cc3c3nc4ccccc4nc32)cc1	MazF activator 65
Nc1c(C(=O)Nc2ccccc2)sc2nc3c(c(-c4ccco4)c12)CCC3	MazF activator 87.0
CCn1c(SCC(=O)NN=Cc2ccccc2OCC(=O)O)nnc1-c1ccc(C)cc1	none (no result: Mtb bLac sens, CCHF vOTU inh, MazF activator, SARS 3CLpro inh)
C[C@]12C=CC(=O)C=C1CCC1C2C(=O)C[C@@]2(C)C1CC[C@]2(O)C(=O)CO (some centres not stated)	none (no result: Mtb bLac sens, CCHF vOTU inh, MazF activator, SARS 3CLpro inh)
CC=CC=CC(=O)N1CC2(CC(c3cccc(NC(=O)CCCCC)c3)=NO2)CC1C(N)=O (configuration not stated)	none (no result: Mtb bLac sens, CCHF vOTU inh, MazF activator, SARS 3CLpro inh)
CCCC1CC(C(=O)NC(C(C)O)C2OC(SC)C(O)C(O)C2O)N(C)C1 (configuration not stated)	Sa ugtP lethal 99.5, RN4220 kill 100.4 (no result: Mtb bLac sens, CCHF vOTU inh, MazF activator, SARS 3CLpro inh)
O=c1[nH]ncc(NN=Cc2ccncc2)c1Cl	none (no result: Mtb bLac sens, CCHF vOTU inh, MazF activator, SARS 3CLpro inh)
N#Cc1c(Cl)nc(NN=Cc2ccccc2)c(Cl)c1Cl	none (no result: Mtb bLac sens, CCHF vOTU inh, MazF activator, SARS 3CLpro inh)
CC(=O)Oc1c(C)cc(Cl)cc1C(=O)Nc1ccc([N+](=O)[O-])cc1Cl	Sa ugtP lethal 96.0, RN4220 kill 97.9
COc1cc(-c2c(-c3ccc4c(c3)OCO4)noc2-c2ccsc2)ccc1F	Sa ugtP lethal 86.9
COc1cccc(C=Nc2nc3ccccc3n2C)c1O	none (no result: Mtb bLac sens, CCHF vOTU inh, MazF activator, SARS 3CLpro inh)
NS(=O)(=O)c1ccc(N2N=C(c3ccc(Br)cc3)CC2c2ccc(F)cc2)cc1 (configuration not stated)	RN4220 kill 98.4
Cc1cccc(C)c1NC(=O)C1CCCN1S(=O)(=O)c1ccc(-c2ccc(=O)[nH]n2)s1 (configuration not stated)	Sa ugtP lethal 99, RN4220 kill 98
NC(C(=O)NC1C(=O)N2C(C(=O)O)=C(Cl)CSC12)c1ccccc1 (configuration not stated)	Sa ugtP lethal 100.2, RN4220 kill 100.5 (no result: Mtb bLac sens, CCHF vOTU inh, MazF activator, SARS 3CLpro inh)
COc1ccc(O)c(C2=Nc3ccccc3N=C(c3ccccc3)C2)c1	none
COc1ccc(C=NNC(N)=S)cc1	none (no result: Mtb bLac sens, CCHF vOTU inh, MazF activator, SARS 3CLpro inh)
Cc1ccc(CNc2ccc3c(c2)OCO3)cc1	MazF activator 59 (no result: CCHF vOTU inh)
O=c1cc(-c2ccccc2Cl)oc2c([N+](=O)[O-])c(O)cc(O)c12	Sa ugtP lethal 91, RN4220 kill 87
CCOc1ccc(N/C=C/C(=O)c2ccc(OC)cc2)c([N+](=O)[O-])c1	MazF activator 91
CCCCNC(=O)C[C@H]1C[C@@]2(C(=O)OC)C(=C[C@H](C(C)C)O[C@@H]2C2CC2)N(CCC2=CCCCC2)C1=O	none (no result: Mtb bLac sens, Sa ugtP lethal, MazF activator, SARS 3CLpro inh, RN4220 kill)
Cn1c(O)c(N=Nc2ccc(F)cc2)c2ccccc21	MazF activator 336.6
C[C@]12CCC3C(CC[C@H]4C[C@@H](O)CC[C@]34C)[C@H]1CC[C@H]2O (some centres not stated)	none (no result: SARS 3CLpro inh)
CCOC(=O)N1CCN(c2cc(N)c([N+](=O)[O-])cc2F)CC1	CCHF vOTU inh 34.7
CSCCC(C(=O)NCCCCCCCCCCC(=O)N1CCNCC1)n1cc(CCO)nn1 (configuration not stated)	none (no result: Mtb bLac sens, CCHF vOTU inh, MazF activator, SARS 3CLpro inh)
COc1ccc(NC(=S)Nc2cccc3cnccc23)cc1	MazF activator 70
Cc1ccc(S(=O)(=O)Nc2cc3c(C(=O)Nc4ccccc4)c(C)oc3c3ccccc23)cc1	none
N#CC(C#N)=C(Nc1ccc(F)cc1)SCc1cccc(F)c1	Sa ugtP lethal 98, RN4220 kill 99

Screening data deposited in PubChem by several laboratories.
